High-throughput results (PubChem BioAssay)
VACV Venus inh: inhibitors of vaccinia virus (Venus reporter) | Potency, µM (titrated, usually from 36.5 µM), inactives show top-dose activity change, negative = inhibition, most hits filed as inhibitors | Vaccinia virus Venus reporter expression, fluorescence | 330,000 tested, 0.46% active; calls by dose curve; tested in A549 cells; note: potency is the fitted concentration of half-maximal effect; nearly all actives have a fitted effect of over 30% in size
FMDV antiviral: foot and mouth disease virus antiviral activity. FMDV antiviral cell-based qHTS. 410,000 tested, 1.2% active. Potency, µM (highest dose often 57.9 µM), for the others: at the highest dose activity change, negative = inhibition, usual class: inhibitors; calls by dose curve; tested in HEK293T cells; note: read-out not given here; potency is the fitted concentration of half-maximal effect; nearly all actives have a fitted effect of over 45% in size
Lassa entry inh: Lassa virus entry inhibition; AID 540256; Lassa virus pseudotype entry inhibition, cell reporter; 300,000 tested, 1.2% active; Potency, µM (series often up to 37.9 µM), for inactives: at the highest dose activity change, negative = inhibition, hits mostly inhibitors; calls by dose curve; tested in HEK293 cells; note: potency is the fitted concentration of half-maximal effect; nearly all actives have a fitted effect of over 50% in size
MARV entry inh: Marburg virus entry inhibition; AID 540276; 300,000 tested, 1.8% active; Marburg virus pseudotyped entry inhibition, cell reporter; Potency, µM (doses to about 37.8 µM), for inactives: top-dose activity change, negative = inhibition, actives largely listed as inhibitors; calls by dose curve; tested in HEK293 cells; note: potency is the fitted concentration of half-maximal effect
HCMV inh: inhibitors of human cytomegalovirus | HFF cells, HCMV-luciferase reporter, 72 h; hits give low values | activity change, negative = inhibition, % at 57.5 µM | 410,000 tested, 4.5% active; in the data active = activity change below about -60%; inconclusive = no clear call, values can overlap the other calls; inactive = above about -39%
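Cell-based, HFFs, 1000 cells/well, 16 h 37C; cpds in DMSO + HCMV-luc, MOI 1 PFU/cell; 72 h 37C; OneGlo luminescence after 5 min RT; norm. to buffer vs Salinomycin 10uM.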
Vaccinia mCherry: inhibitors of vaccinia virus infection (mCherry reporter signal) | Potency, µM (doses to about 36.5 µM), inactives show top-dose activity change, negative = inhibition, usual class: inhibitors | Vaccinia virus mCherry reporter infection, fluorescence | 310,000 tested, 0.63% active | AID 720579; calls by dose curve; tested in A549 cells; note: potency is the fitted concentration of half-maximal effect; nearly all actives have a fitted effect of over 35% in size
* hit, by the source's call; i = inactive; u = inconclusive; x = no result given; [ ] = remark or other dose. Compounds with a hit are over-represented: about 6.5% of the library has one in this group of screens. % is set by controls: 0 for no effect and ±100 for the full control effect.

SMILES	VACV Venus inh	FMDV antiviral	Lassa entry inh	MARV entry inh	HCMV inh	Vaccinia mCherry
COc1cc(CN2CCCC(n3cc(C(=O)N4CCCC4)nn3)C2)cc(OC)c1 (centres undefined)	-11.7%	-9.1%	x	x	x	-14.7%
Cc1cccc(C)c1Nc1nnc(SCc2cn3cccc(C)c3n2)s1	x	0.0%	x	1.4%	-69.8*	x
Cc1ccccc1C1=NOC2CN(C(=O)c3ccc4c(c3)OCO4)CC12 (centres undefined)	x	x	x	x	45.8	x
COc1cccc2c1[C@@H]1CN(CCCCn3c(=O)[nH]c4c(sc5ncc(-c6ccccc6)nc54)c3=O)C[C@@H]1CO2	u	-20.9%	u	7.94µM*	-28.8	u
COc1ccccc1CNS(=O)(=O)c1cc(C(=O)Nc2cccc(C(F)(F)F)c2)ccc1F	u	-24.3%	u	x	-66.6*	-15.7%
Cc1ccc(OCCN2CCN(C(=O)CCC(=O)Nc3nnc(C(C)C)s3)CC2)cc1	u	u	u	u	-84.0*	x
CC1CCN(c2nc(-c3cccnc3)nc3scc(-c4ccccc4)c23)CC1	x	-4.2%	x	x	34.7	x
Cc1cc(C)c(NC(=O)Cn2nc3c(cc2=O)CCCC3)c(C)c1	0.7%	-10.9%	-4.9%[46.1 µM]	x	13.2	-11.1%
Cn1nc(C(=O)N2CCN(c3ccc(Cl)cc3)CC2)c2c1-c1ccccc1SC2	-2.3%	-25.0%	13.5%[46.1 µM]	3.3%[46.1 µM]	-71.2*	3.0%
CN1CCN(Cc2cc(=O)n3ccsc3n2)CC1	-2.9%	-11.8%	-5.2%[46.1 µM]	5.8%[46.1 µM]	-88.8*	i
O=C(Nc1cccc(Cl)c1)c1ccc(F)c(S(=O)(=O)NCc2cccs2)c1	u	u	u	u	-92.8*	-18.5%
CCC(C)(C)C1CCC(=NNC(=S)Nc2ccccc2)CC1 (centres undefined)	-2.7%	-23.1%	u	7.9%	-3.7	i
CCOC(=O)[C@]12Cc3cc(OC)ccc3[C@H]1N(C)C(=O)c1ccccc12	-4.3%	u	x	x	34.0	-14.6%
Cc1c(CCOC(=O)C23CC4CC(CC(C4)C2)C3)sc[n+]1CC#N	-15.3%	u	u	u	-98.9*	-4.9%
CCOc1ccc(-n2c(CC)nc3ccccc3c2=O)cc1	-16.0%	-22.4%	-2.4%	-1.5%	-87.3*	i
CCc1ccccc1N=C1S/C(=C/c2ccccc2OCC(=O)N2CCOCC2)C(=O)N1C	u	u	14.6µM*	-29.3%	-39.4	u
Nc1ncnc2occ(-c3ccc(NC(=O)Nc4cc(C(F)(F)F)cc(C(F)(F)F)c4)cc3)c12	x	x	19.9µM*	x	x	x
CC(C)(O)C#Cc1ccc(C(=O)NCCN2Cc3ccccc3OC(c3ccccc3F)C2)o1 (centres undefined)	1.3%	-9.9%	x	x	x	-10.4%
COc1cccc2cc(C(=O)OCC(=O)NC3CCCC(C)C3C)c(=O)oc12 (centres undefined)	-3.3%	21.2%	12.5%[46.1 µM]	u	-60.6*	-1.9%
Cc1ccc(C)c(N2CCN(C(=O)CN3C(=O)CSc4c3c(C)nn4-c3ccccc3)CC2)c1	-7.5%	35.5µM*	10.8%[46.1 µM]	x	-8.8	-4.5%
FC(F)(F)c1cccc(-c2cc(C3CCNCC3)[nH]n2)c1	-12.0%	-14.1%	u	u	-72.5*	-21.4%
Nc1ccccc1N1C(=O)c2ccccc2C1=O	x	x	x	x	11.8	x
O=c1c2cc(NC(=S)NCCN3CCCCCC3)ccc2nc2n1CCCCC2	-3.3%	-22.4%	u	u	0.2	-11.2%
O=c1[nH]cnc2c1cnn2Cc1ccccc1Cl	x	0.3%	x	x	-28.8	x
Cc1ccc(-c2nnc(C3CCN(S(=O)(=O)c4ccc(C)c(C)c4)CC3)o2)cc1	-7.2%[7.34 µM]	-4.8%	9.3%[46.1 µM]	-0.9%[46.1 µM]	u	-5.6%[7.34 µM]
SMILES	VACV Venus inh	FMDV antiviral	Lassa entry inh	MARV entry inh	HCMV inh	Vaccinia mCherry
O=C(CCN1C(=O)C2C3C=CC(C4CC34)C2C1=O)Oc1cccc2cccnc12 (centres undefined)	-12.4%	-25.9%	-20.2%	16.4µM*	-95.5*	i
CC(NC(=O)NC(N)=O)(C(F)(F)F)C(F)(F)F	-19.1%	x	9.5%	-16.5%	-28.9	-13.3%
Cc1ccc(NC(=O)c2sc3nc4c(cc3c2N)CN(Cc2ccccc2)CC4)cc1	u	-20.3%	18.9%[46.1 µM]	u	-63.2*	u
Cc1ccc(OCCNC(=O)c2cncc(Br)c2)cc1C	u	-15.1%	1.8%	8.6%	-107.3*	u
CCOC(=O)/C=C/C(=O)Nc1ccc(-c2nnc3n2CCCCC3)cc1	x	-6.7%	x	x	11.3	x
CCN(c1ccc(OC)cc1)S(=O)(=O)c1ccc(-c2cc(C)no2)s1	x	-20.9%	x	x	-75.7*	x
O=C(N/N=C1\C[C@@H](O)[C@@H](O)[C@@H]2[C@@H]3C(=O)N(c4cccc(Oc5ccccc5)c4)C(=O)[C@@H]3CC[C@H]12)OCc1ccccc1	x	x	x	4.0%[14.2 µM]	x	x
CCCCC(=O)N1CCc2cc(OC)c(OC)cc2C1COc1ccc(C(=O)OCC)cc1 (centres undefined)	8.1%	u	-26.0%[46.1 µM]	x	11.1	9.3%
N#CC(C#N)=C(Nc1ccc(F)cc1)SCc1cccc(Br)c1	u	1.78µM*	u	u	-98.7*	u
CC(Oc1ccccc1)C(=O)Nc1ccc(OCc2cc(=O)n3ccsc3n2)cc1 (centres undefined)	-3.0%	-26.9%	-0.1%[46.1 µM]	-18.7%[46.1 µM]	-4.4	-7.6%
COC(=O)c1cccc(NC(=O)NC(=O)c2ccc(Cl)cc2)c1	-5.5%	32.3%	u	u	36.5	i
CCOc1ccc(N(C(=O)CC(C)C)S(=O)(=O)c2ccc3c(c2)oc(=O)n3C)cc1	-18.8%	-14.9%	u	u	2.0	-26.1%
N#Cc1ccc(OCC(=O)NCCc2ccc(S(N)(=O)=O)cc2)cc1	-8.1%	10.7%	-11.9%	-2.1%	-80.3*	x
CC1(C)CN2C(c3ccc(Cl)cc3)N2C1 (centres undefined)	-3.2%	16.9%	-1.2%	11.9%	-74.7*	-9.4%
COc1cc(C)c(Cl)cc1S(=O)(=O)n1ccnc1C	-16.1%	x	1.2%	12.7%	-15.7	-19.3%
Cc1cc(NC(=O)CCC(=O)N(c2ccc(F)cc2)C2(C(=O)NC3CCCCC3)CCCC2)no1	u	-29.3%	-22.8%	11.2µM*	-21.5	-22.1%
Cc1cccc(C)c1Nc1c(-c2cccs2)nc2ncccn12	2.7%	-15.1%	1.4%[46.1 µM]	u	-3.8	-4.7%
CCOC(=O)c1cccc(NC(=O)Nc2c(C)n(C)n(-c3ccccc3)c2=O)c1	-4.5%	-9.5%	-2.7%[46.1 µM]	16.1%[46.1 µM]	-8.6	-13.1%
FC(F)(F)c1cccc(NC(=S)Nc2ccc(Cl)c(Cl)c2)c1	-9.9%	-19.9%	u	u	6.3	i
O=C(Nc1cc(Cl)cc(Cl)c1)c1ccc(F)c(S(=O)(=O)NCc2ccccc2Cl)c1	-20.8%	-5.1%	-17.7%[46.1 µM]	x	-98.5*	-22.9%
COC(=O)c1cc(OC)c(OC)cc1NC(=O)c1ccc2c(c1)CCN2S(=O)(=O)c1ccccc1	-12.3%	-15.2%	0.3%[46.1 µM]	u	6.0	-16.9%
Cc1ccc(-c2nc3cccc(C)n3c2Nc2ccc(F)cc2)o1	-11.1%	x	x	x	x	-18.4%
COc1ccc2cc(C(=O)N/N=C/c3sc4ccccc4c3O)ccc2c1	-18.4%	u	u	u	-98.1*	-28.2%
Fc1ccccc1NC(=S)NNc1ncc(C(F)(F)F)cc1Cl	u	u	u	7.94µM*	-39.2	u
